Source: PubChem BioAssay (EPA / NIEHS)
Results filed as inconclusive are left out. Active and inactive are the calls of the source. Rule for the calls: active = hit-call score of the fitted dose curve at least 0.9, where 1 is the maximum; inconclusive = response in the unintended direction; inactive = score below 0.9.

Biological target: Cellular tumor antigen p53 (Homo sapiens) (UniProt P04637)
Experiment: TOX21_p53_BLA_p2_ratio: Tox21 HCT-116 p53 Agonism Beta-lactamase Assay, Ratio, Phase 2 (AID 2283592)
Summary of the method: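 Plated HCT116 p53-bla cells (4000/well) received compound after 5 h, then 16 h at 37C/5% CO2. CCF4-AM added, 2 h RT. Ratio of 460 to 530 nm emission taken as the p53 reporter signal.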

Sequence of Cellular tumor antigen p53 (Homo sapiens) (P04637 whole entry, looked up): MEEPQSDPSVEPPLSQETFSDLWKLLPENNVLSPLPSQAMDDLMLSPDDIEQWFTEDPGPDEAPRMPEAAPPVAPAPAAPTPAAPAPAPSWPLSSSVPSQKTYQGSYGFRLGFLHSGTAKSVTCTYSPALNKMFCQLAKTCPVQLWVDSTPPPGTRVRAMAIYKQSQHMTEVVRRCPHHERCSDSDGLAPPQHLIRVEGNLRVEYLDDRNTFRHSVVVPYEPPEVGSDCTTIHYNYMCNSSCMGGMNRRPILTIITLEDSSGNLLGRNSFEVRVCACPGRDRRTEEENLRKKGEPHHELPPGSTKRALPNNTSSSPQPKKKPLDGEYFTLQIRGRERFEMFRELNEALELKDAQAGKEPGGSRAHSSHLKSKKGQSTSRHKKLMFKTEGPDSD

| Compound | AC50 | outcome |
| --- | --- | --- |
| COc1cccc(-c2ccc(/C=C\CN3CCCCCC3)cc2Cl)c1 | 70.5 µM (active) | – |
| CC[C@H]1CC[C@H](NCc2cc3c(cc2OC)[C@H]2C[C@H]2C(=O)N3C)[C@H](c2ccccc2)N1 | – | inactive |
| CCCCCCCCO | – | inactive |
| Fc1ccccc1[C@@H](F)COC1CCC(Nc2ncnc3[nH]ncc23)CC1 (some centres not stated) | – | inactive |
| CNCc1ccc(NC(=O)c2c[nH]c3c2C(=O)CCC3)cc1 | – | inactive |
| O=c1[nH]c2ccc(S(=O)CCN3CCC(Cc4ccc(F)cc4)CC3)cc2o1 (configuration not stated) | – | inactive |
| CCOC(=O)c1ccc(C2CCC(NC[C@H](O)COc3ccc(O)c(NS(C)(=O)=O)c3)CC2)cc1 (some centres not stated) | 80.4 µM (active) | – |
| CCN(C(=O)c1cc(C)cc(OC[C@H](C)Nc2ccncc2)c1)C(C)C | – | inactive |
| Cc1ccc(O)cc1 | – | inactive |
| CNS(=O)(=O)c1cc(C(=O)N2CCC(CCN3C4CCC3CC(n3c(C)nc5ccccc53)C4)(c3cccc(F)c3)CC2)c(Cl)cc1F (configuration not stated) | – | inactive |
| CC(C)CCO | – | inactive |
| CCCCC(CC)COC(=O)CCCCCCCCC(=O)OCC(CC)CCCC (configuration not stated) | – | inactive |
| CN(C)c1ccc(Cc2ccc(N(C)C)cc2)cc1 | – | inactive |
| CCNc1ccccc1 | – | inactive |
| CC(C)=CCC/C(C)=C/CO | – | inactive |
| O=C(O)CCN(C1(C(=O)NO)CCCC1)S(=O)(=O)c1ccc(Oc2ccc(F)cc2)cc1 | – | inactive |
| Cc1ccc(N)cc1O | – | inactive |
| CCCC(=O)OCC | – | inactive |
| CC1=CC(=O)CC(C)(C)C1 | – | inactive |
| COC(=O)CC(=O)OC | – | inactive |
| CCCCC(CC)COC(=O)c1ccc(C(=O)OCC(CC)CCCC)cc1 (configuration not stated) | – | inactive |
| COc1ccc2sc(C(=O)Nc3nnn[nH]3)c(OC(C)C)c2c1 | – | inactive |
| Cc1c(-c2cccnc2)c2ccccc2n1CCCCC(=O)O | – | inactive |
| CCc1cc(SCc2sc(-c3ccc(C(F)(F)F)cc3)nc2CN2CCN(c3ccc(OC)cc3)CC2)ccc1OCC(=O)O | 46.1 µM (active) | – |
| CCOC(=O)COc1ccc2c(c1)CC(NCC(O)c1cccc(Cl)c1)CC2 (configuration not stated) | 70.3 µM (active) | – |
| CCOc1cccc(-n2cc(C(=O)N3CCN(c4cc(C(=O)O)c5ccccc5c4)CC3)nc2-c2ccc(C)cc2)c1 | 18 µM (active) | – |

System: not listed separately
Experiment: TOX21_p53_BLA_p3_viability: Viability Assessment in the Tox21 HCT-116 p53 Agonism Beta-lactamase Assay, Phase 3 (AID 2283593);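 note: cells exposed to compound for 16 h before reading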
Summary of the method: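 HCT116 cells, 4000/well, dosed 5 h after plating by pin transfer (217-fold dilution from DMSO stock) and incubated 16 h at 37C, 5% CO2. Viability read as ATP luminescence with CellTiter-Glo after 30 min at room temperature.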

| Compound | outcome | AC50 |
| --- | --- | --- |
| COc1cccc(-c2ccc(/C=C\CN3CCCCCC3)cc2Cl)c1 | inactive | – |
| CC[C@H]1CC[C@H](NCc2cc3c(cc2OC)[C@H]2C[C@H]2C(=O)N3C)[C@H](c2ccccc2)N1 | inactive | – |
| CCCCCCCCO | inactive | – |
| Fc1ccccc1[C@@H](F)COC1CCC(Nc2ncnc3[nH]ncc23)CC1 (some centres not stated) | inactive | – |
| CNCc1ccc(NC(=O)c2c[nH]c3c2C(=O)CCC3)cc1 | inactive | – |
| O=c1[nH]c2ccc(S(=O)CCN3CCC(Cc4ccc(F)cc4)CC3)cc2o1 (configuration not stated) | inactive | – |
| CCOC(=O)c1ccc(C2CCC(NC[C@H](O)COc3ccc(O)c(NS(C)(=O)=O)c3)CC2)cc1 (some centres not stated) | inactive | – |
| CCN(C(=O)c1cc(C)cc(OC[C@H](C)Nc2ccncc2)c1)C(C)C | inactive | – |
| CNS(=O)(=O)c1cc(C(=O)N2CCC(CCN3C4CCC3CC(n3c(C)nc5ccccc53)C4)(c3cccc(F)c3)CC2)c(Cl)cc1F (configuration not stated) | – | 46.1 µM (active) |
| CC(C)CCO | inactive | – |
| CCCCC(CC)COC(=O)CCCCCCCCC(=O)OCC(CC)CCCC (configuration not stated) | inactive | – |
| CN(C)c1ccc(Cc2ccc(N(C)C)cc2)cc1 | inactive | – |
| CCn1nc(Cc2ccccc2)cc1C1CCN(C[C@H]2C[C@H](N(C)[C@@H](C(=O)O)C(C)C)C[C@@H]2c2cccc(F)c2)CC1 | inactive | – |
| CC(C)CCCCCCOC(=O)c1ccc(C(=O)OCCCCCCC(C)C)c(C(=O)OCCCCCCC(C)C)c1 | inactive | – |
| CC(C)=CCC/C(C)=C/CO | inactive | – |
| CC(=O)c1ccc2c(c1)[C@H](NC(=O)c1ccc(F)cc1)[C@@H](O)C(C)(C)O2 | inactive | – |
| O=C(O)CCN(C1(C(=O)NO)CCCC1)S(=O)(=O)c1ccc(Oc2ccc(F)cc2)cc1 | inactive | – |
| Cc1ccc(N)cc1O | inactive | – |
| CCCC(=O)OCC | inactive | – |
| CC1=CC(=O)CC(C)(C)C1 | inactive | – |
| CCCCC(CC)COC(=O)c1ccc(C(=O)OCC(CC)CCCC)cc1 (configuration not stated) | inactive | – |
| COc1ccc2sc(C(=O)Nc3nnn[nH]3)c(OC(C)C)c2c1 | – | 17.8 µM (active) |
| CCc1cc(SCc2sc(-c3ccc(C(F)(F)F)cc3)nc2CN2CCN(c3ccc(OC)cc3)CC2)ccc1OCC(=O)O | – | 17.2 µM (active) |
| CCOC(=O)COc1ccc2c(c1)CC(NCC(O)c1cccc(Cl)c1)CC2 (configuration not stated) | inactive | – |
| CCOc1cccc(-n2cc(C(=O)N3CCN(c4cc(C(=O)O)c5ccccc5c4)CC3)nc2-c2ccc(C)cc2)c1 | – | 28.6 µM (active) |
| COCCOc1cc2cc(C(=O)NC3CCN(C(C)C)CC3)n(CC(=O)Nc3ccc(Cl)cn3)c2cn1 | inactive | – |
